# BL2 CD40 inh – CD40 pathway inhibition in BL2 cells | BL2 NF-kB luciferase reporter, CD40L-induced, 4 h | inhibition, % at 10 µM | 0.94% of 83,000 active | AID 1053188;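 active = mean inhibition of at least 50% with a set share of replicates also reaching that level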;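 note: 0% = neutral control wells and 100% = IKK inhibitor VII at 50 µM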
# The depositor's hits bear a star; [ ] = dose if it differs, or a comment. These entries were drawn from the full list.
SMILES,BL2 CD40 inh
CN(C)CC(=O)N1CC2(C1)[C@@H](c1ccccc1)[C@@H](CO)N2C(=O)C1CC1,1[25 µM]
Cc1ccc(C(=O)NCCN(C)C)cc1C,12
CNC[C@H]1Oc2ccccc2C(=O)N(C)C[C@@H]1C,-24
CC(=O)N1C2CN(CC(F)(F)F)CC1C2c1ccc(Br)cc1 (configuration not stated),8
C[C@@H]1CN([C@@H](C)CO)C(=O)c2ccccc2-c2ccccc2CO[C@H]1CN(C)CC1CC1,-10[25 µM]
C[C@H]1CN([C@@H](C)CO)C(=O)c2ccccc2-c2ccccc2CO[C@H]1CN(C)C(=O)c1ccncc1,-16

# Compound activity deposited in PubChem BioAssay by Broad Institute.
